In PubChem BioAssay AID1209 (Sanford-Burnham Center for Chemical Genomics, 2008):
The whole screen tested about 190,000 compounds, of which about 810 (0.43%) were called active. No stated cut-off is given here; in the data, active means inhibition above about 50%; inactive means the rest. What follows is part of a selection rich in actives, with near analogues and random picks from the rest.

Each molecule was assayed against Mannose-6-phosphate isomerase (Homo sapiens) (UniProt P34949) (assay: inhibitors of human PMI, primary screen, biochemical, fluorescence intensity, coupled assay (AID 1209;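 further: plate controls were DMSO vehicle for no effect and wells lacking substrate for full effect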)). Conditions: purified PMI enzyme, at 20 µM, stronger effect = higher value.
Mannose-6-phosphate isomerase (Homo sapiens), sequence (P34949 whole entry, looked up): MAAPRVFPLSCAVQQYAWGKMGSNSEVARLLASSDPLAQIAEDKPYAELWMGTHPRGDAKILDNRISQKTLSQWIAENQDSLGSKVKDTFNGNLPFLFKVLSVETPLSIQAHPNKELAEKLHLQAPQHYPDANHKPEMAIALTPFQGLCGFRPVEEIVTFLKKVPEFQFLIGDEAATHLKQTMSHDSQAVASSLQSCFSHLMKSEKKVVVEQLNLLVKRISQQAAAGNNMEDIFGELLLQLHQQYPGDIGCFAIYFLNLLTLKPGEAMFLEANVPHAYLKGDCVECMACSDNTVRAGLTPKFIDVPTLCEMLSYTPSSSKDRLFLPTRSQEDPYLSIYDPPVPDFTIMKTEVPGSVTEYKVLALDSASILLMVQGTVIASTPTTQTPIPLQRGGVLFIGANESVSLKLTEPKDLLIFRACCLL

Row | SMILES | inhibition
1 | Cn1c(O)c(C(=O)c2ccccc2)c(=O)n(C)c1=O | -12.2% (inactive)
2 | O=C1CC(=O)N(c2cccc(Cl)c2)C(=O)N1 | 0.2% (inactive)
3 | Cn1c(O)c(C=NC2CCCCCC2)c(=O)[nH]c1=S | 6.6% (inactive)
4 | Cc1cc(=O)[nH]c(SCc2nc3ccccc3c(=O)n2-c2ccccc2C)n1 | 0.9% (inactive)
5 | CCCCc1nc(N2CCNCC2)c(C#N)c2c1CSC(C)(C)C2 | 3.9% (inactive)
6 | CCCCC(=O)N/N=C/c1c(O)n(C2CC2)c(=S)[nH]c1=O | 20.6% (inactive)
7 | O=C(N/N=C/c1c(O)n(C2CC2)c(=S)[nH]c1=O)c1ccccc1O | 60.8% (active)
8 | COc1cccc(N2CCN(Cc3cccc(Cl)c3)CC2)c1 | 9.6% (inactive)
9 | Oc1ccc(CC2CC3CCN2CC3)cc1O (centres undefined) | 52.7% (active)
10 | C[C@]12CC[C@@H]3c4ccc(O)c(O)c4CC[C@H]3[C@@H]1CC[C@@H]2O | 75.9% (active)
11 | O=C1C2CCN(CC2)C1Cc1ccccc1O (centres undefined) | -6.7% (inactive)
12 | Oc1ccc(/C=N/NP(=S)(c2ccccc2)c2ccccc2)cc1 | 14.9% (inactive)
13 | Cc1nc2cc(C(F)(F)F)ccc2n1C1CCN(Cc2nnnn2Cc2cccs2)CC1 | 9.2% (inactive)
14 | Oc1ccc(/C=N/NP(=S)(c2ccccc2)c2ccccc2)c(O)c1O | 62.4% (active)
15 | CN1CCN(c2c(N)c(=O)oc3ccccc23)CC1 | 0.6% (inactive)
16 | Oc1ccccc1/C=N/NP(=S)(c1ccccc1)c1ccccc1 | 6.9% (inactive)
17 | CC12CCC(=O)C=C1CCC1C2CCC2(C)C(O)CCC12 (centres undefined) | -6.1% (inactive)
18 | CC(C)(C)c1ccc(S(=O)(=O)N2CC3CC(C2)c2cccc(=O)n2C3)cc1 (centres undefined) | -3.5% (inactive)
19 | CC12CCC3C(CCC4C/C(=N/O)CCC43C)C1CCC2O (centres undefined) | 2.7% (inactive)
20 | COc1ccc(CC2c3cc(OC)c(OC)cc3CCN2C)cc1O (centres undefined) | -2.1% (inactive)
21 | COc1cccc(NP(=O)(Oc2ccc(Cl)cc2)Oc2ccc(Cl)cc2)c1 | 18.7% (inactive)
22 | COc1ccc(C2=NCC(=O)N(CC(=O)NCc3ccco3)c3sc4c(c32)CCCC4)cc1 | 4.5% (inactive)
23 | COCCOC(=O)c1c(N)n(Cc2ccccc2)c2nc3ccccc3nc12 | 14.3% (inactive)
24 | CCCCCCOc1ccc(CN2CCN(CCO)CC2)cc1 | -11.3% (inactive)
25 | CCOP(=O)(C#CC(C)(C)C)C(C)(O)c1ccccc1 (centres undefined) | 3.1% (inactive)
26 | CN(C)c1cccc2c(C#N)ccc(N(C)C)c12 | 82% (active)
27 | O=c1[nH]c(=S)n(C2CC2)c(O)c1/C=N/Nc1ccccc1 | -61.8% (inactive)
28 | O=C1c2ccccc2C(=O)N1Cc1nc2ccccc2c(=O)n1-c1ccccn1 | -3% (inactive)
29 | Cc1ccsc1C(=O)C1CCCN(Cc2cnn(C)c2)C1 (centres undefined) | 9.3% (inactive)
